Most compounds without a hit are left out; they make up all but 2.9% or so of the library.
Rtt109 HAT inh: C. albicans Rtt109 histone acetyltransferase inhibition; Q5AAJ8; purified Rtt109/Vps75, ThioGlo CoA-SH fluorescence, 4 h; inhibition, % at 34.9 µM; actives 0.16% (n = 330,000); AID 540336;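 active = inhibition of at least 50% in every replicate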
sPLA2-III inh: Inhibits HGIII-sPLA2 liposome hydrolysis, primary screen; Q9NZ20; QFRET BODIPY PC-A2 liposome hydrolysis, fluorescence; inhibition, % at 12.2 µM; actives 0.56% (n = 370,000); AID 743126;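 active = inhibition above mean plus 3 SD of compounds lying within the high and low control bounds, cut at about 19% in these data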;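 also: 0% = median of test compound wells and 100% = no enzyme DMSO wells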
Myeloid diff MLP: promotes myeloid progenitor differentiation | AID 624256 | ER-HoxA9 myeloid progenitors, lysozyme-GFP differentiation, flow cytometry | actives 1% (n = 360,000) | calls only at 10 µM;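 active = normalized GFP-positive differentiation at or above the plate's own cutoff, the solvent-only control mean plus 3 SD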;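 also: cells exposed to compound for four days before flow analysis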
H9c2 protect: modulators protecting cardiomyocytes from myocardial damage | H9c2 cardiomyocytes, H2O2 injury protection, ATPLite, 2 h | protection from H2O2 cell death, % at 20 µM | actives 0.63% (n = 360,000) | AID 588492;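 active = compounds giving at least 50% protection of heart cells from peroxide-induced death in the single-dose screen, raw or plate-pattern-corrected value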;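 also: 0% = DMSO wells with peroxide and 100% = DMSO wells without peroxide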
ABHD5-PLIN5 inh: inhibitors of human ABHD5-perilipin-5 interaction; Q00G26+Q8WTS1; Split G. princeps luciferase complementation, luminescence, 4 h; inhibition, % at 4 µM; actives 0.78% (n = 360,000);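 active = inhibition above the mean inhibition across every tested compound plus 3 SD, cut at about 22% in these data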;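 also: 0% = DMSO only wells and the 100% control is not disclosed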
DAGLB inhibitor: blocks human DAGLB lipase activity; Q8NCG7; HEK293T DAGLB membrane lysate, EnzChek fluorogenic substrate; inhibition, % at 5.17 µM; actives 0.059% (n = 340,000); in the data active = inhibition above about 34%;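 also: 0% = enzyme with vehicle and 100% = wells lacking enzyme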
The depositor's hits bear a star; i = inactive; / = no result given; + = active, no number.

SMILES	Rtt109 HAT inh	sPLA2-III inh	Myeloid diff MLP	H9c2 protect	ABHD5-PLIN5 inh	DAGLB inhibitor
CCCCNC(=O)CCC(=O)Nc1ccc2nc(N3CCCCC3)cc(C)c2c1	-8	1	+	4	3	-9
Cc1coc(NC(=O)CSc2nc(-c3ccc(Cl)cc3)cc(C(F)(F)F)c2C#N)n1	3	1	+	-12	0	-1
COc1cc(CCN2C(=O)c3cccc4cccc(c34)C2=O)c(S(=O)(=O)NCCCO)cc1OC	-30	-12	i	29	4	1
Clc1ccc(C(Cn2ccnc2)OCc2c(Cl)cccc2Cl)c(Cl)c1 (centres undefined)	-3	-9	+	-14	-4	-5
CCC/C(C#Cc1cc(OC)cc(OC)c1)=C1/c2ccccc2C(=O)N1c1ccccc1	-2	-7	i	1	-15	-3
COc1cc(-c2cc(C(=O)Nc3cccc(C(C)=O)c3)c3ccccc3n2)cc(OC)c1OC	-1	-26	i	55*	11	-4
COc1ccc(-c2csc(NC(=O)CCCc3nc4ccccc4c(=O)[nH]3)n2)cc1OC	2	1	i	91*	5	-3
CCc1nccn1CCC(=O)N1CCCC(Nc2ccc(C(C)C)cc2)C1 (centres undefined)	6	1	i	-3	3	2
O=C(/C=C/c1ccco1)N1CCc2ccccc21	-2	-1	i	-24	5	0
CCC[C@@H](CN[C@@H](CNC)C(C)C)NCCCCc1ccccc1	-10	19	i	-6	-1	1
COC(=O)C1CN(Cc2ccc(OC)cc2)CCS(=O)(=O)N1Cc1cn(Cc2ccccc2)nn1 (centres undefined)	/	-3	/	/	/	/
Cc1cc(C)n(-c2nc3ccccc3nc2N2CCN(S(=O)(=O)c3cccc(C#N)c3)CC2)n1	-1	4	i	1	0	-5
O=[N+]([O-])c1ccc(Nc2nc(N/N=C/c3cccc(F)c3)nc(N3CCCC3)n2)cc1	-2	-1	i	84*	-2	-2
COc1ccc(N=C2S/C(=C\c3ccc(OCC(=O)O)cc3)C(=O)N2CCc2c[nH]c3ccccc23)cc1	10	-52	i	-5	-2	10
COc1cc(Cl)cc(/C=C/c2ccc3cccc(O)c3n2)c1OC	-3	6	i	57*	9	-16
Cc1nn(-c2ccccc2)c2[nH]c(=O)c(CNc3ccc4c(c3)OCCO4)cc12	2	-3	i	26	-2	6
Oc1c(C=C2N=c3ccccc3=N2)sc(=S)n1-c1ccccc1	-1	4	i	1	1	0
Cc1ccc2[nH]c3c(c2c1)CN(C(=O)CN1CCSCC1)CC3	-2	-8	/	/	/	/
COc1ccc(OC)c(NC(=O)c2sc3ncnc(N4CCN(c5ccccn5)CC4)c3c2C)c1	-8	/	i	86*	-11	0
COc1ccc(N2C(=O)CC(c3cc(OC)c(OC)c(OC)c3)CC2=O)cc1	-3	2	i	8	-3	1
Cc1c(NC(=O)c2ccco2)cccc1-c1nc2cccnc2s1	-24	-6	i	0	-5	-1
Cc1cccc(C(=O)Nc2nnc(SCC(=O)NC3CC3)s2)c1	-7	-1	i	-4	7	-1
C1=C2C[N+]3(CCCC3)CC2Cc2ccc3ccccc3c21 (centres undefined)	-6	3	+	3	7	2
COC(=O)c1cc2ccccc2c(-c2c(OC)c(C(=O)OC)cc3ccccc23)c1OC	11	-1	+	-6	0	-5
COc1cc2c(C#N)c(N3CCc4ccccc4C3)nc(N)c2c(N)n1	-5	5	+	8	-11	-4
SMILES	Rtt109 HAT inh	sPLA2-III inh	Myeloid diff MLP	H9c2 protect	ABHD5-PLIN5 inh	DAGLB inhibitor
CNC(=O)c1ccc(Nc2nnc(-c3ccc(C(N)=O)cc3)c3ccccc23)cc1	8	2	i	12	0	0
COc1ccc(NC(=O)C(=O)c2cn(CC(=O)N3CCCC3)c3ccccc23)cc1OC	17	-4	i	18	0	-1
CC(C)c1ccc(/C=N/NC(=O)c2cccc(S(=O)(=O)N3CCOCC3)c2)cc1	-1	5	i	0	-1	-3
C/C(=N\NC(=O)CCCNc1ccc(C)cc1)c1ccccn1	9	4	i	58*	2	1
CC(/C=N/n1c(-c2ccc(Cl)cc2)n[nH]c1=S)=C\c1ccco1	-2	6	i	4	-2	-2
CCOc1ccc(CCNC(=O)COC(=O)Cn2cnc3ccccc3c2=O)cc1OCC	-1	-2	+	0	0	-3
O=C(O)c1ccc(Nc2nc(-c3ccc([N+](=O)[O-])cc3)nc3ccccc23)cc1	-4	-4	/	3	-6	2
CN(C)CCCN(C(=O)COc1ccccc1)c1nc2ccc(F)cc2s1	-3	-1	i	11	6	-1
CC(OC(=O)c1cc(-c2cccnc2)nc2ccccc12)C(=O)Nc1ccc2ccccc2c1 (centres undefined)	1	-17	i	67*	5	-2
O=C(COc1ccccc1Cl)c1ccc2c(c1)CCCC2	-11	-4	i	-28	-8	-14
CCOC(=O)CSc1nnc(CSc2nc3ccccc3c(=O)[nH]2)n1-c1ccccc1	16	-13	i	51*	8	-1
O=C(NNc1c2ccccc2nc2ccccc12)c1cccc(O)c1	-15	-17	i	51*	13	29
COc1ccc(-n2c(COc3ccc(C)cc3)nnc2SCC(N)=O)cc1	-36	2	+	-1	1	-2
CN1CCN(C=NC2=NN(c3cccc(C(F)(F)F)c3)CC2)CC1	2	13	i	5	-2	0
C=CCN1C(=O)[C@@H]2Cc3c([nH]c4ccccc34)C(c3ccc(O)cc3)N2C1=S (some centres undefined)	-21	/	+	3	-1	-3
CCO/C(C)=N/n1c2nc3ccccc3nc2c2c(=O)n(Cc3ccccc3Cl)c(C)nc21	2	2	+	12	5	0
COC(=O)[C@]12C=CCN1[C@H](c1ccccc1)c1c(c3ccccc3n1S(=O)(=O)c1ccc(C)cc1)C2	/	7	/	/	/	/
CC(C)CC(C(=O)NC1CCCCC1)N(Cc1cccs1)C(=O)c1snc(C(N)=O)c1N (centres undefined)	11	-5	i	51*	8	1
O=C(CSc1ccc2ccccc2c1)NCCc1ccc(O)c(O)c1	1	8	i	80*	7	3
CCc1ccc(O)c(N=Cc2cccc(C)c2O)c1	-22	-18	i	60*	-7	0
CC(C)Cc1ccc(C(C)/C=C2/CCC(CN3CCCCC3)C2=O)cc1 (centres undefined)	-3	1	i	-18	23*	3
O=[N+]([O-])c1cc(C(F)(F)F)ccc1NCCOc1ccccc1	2	14	i	-22	1	-7

From PubChem BioAssay
